A selection: hits, their analogues and other compounds. The true share with any hit is near 8.6%.
Marburg entry = Marburg virus entry inhibition | Potency, µM (highest dose often 49.2 µM), inactives show top-dose activity change, negative = inhibition, hits mostly inhibitors | Marburg virus pseudotype entry/binding inhibition, cell-based | hit rate 6.5% among 18,000
LASV entry inh = blocks Lassa virus binding or cell entry; Lassa virus pseudotyped entry inhibition, cell-based qHTS; Potency, µM (series often up to 49.2 µM), without a hit: at the top dose activity change, negative = inhibition, usual class: inhibitors; hit rate 4.1% among 18,000; AID 720533
* hit, by the source's call; ? = inconclusive; · = not tested or not shown; ! = a repeat was not active; [ ] = another dose, or the depositor's remark. Calls come from the whole dose curve; tested in HEK293 cells. % is set by controls: 0 for no effect and ±100 for the full control effect; potency is the fitted concentration of half-maximal effect.

SMILES	Marburg entry	LASV entry inh
Fc1ccc(Nc2nccc(-c3c(-c4ccc(C(F)(F)F)cc4)nn4ncccc34)n2)cc1F	-5%	6%
COc1cc(CCN)ccc1O	2%	-1%
CCCCN(CCCC)CCCOC(=O)c1ccc(N)cc1	22µM*!	?
COC(=O)CN1CN(c2ccccc2)C2(CCN(Cc3ccc4ccccc4c3)CC2)C1=O	?	-2%
O=[S+]1([O-])C[C@@H](N2CCN(CCO)CC2)[C@@H](COCc2ccccc2)N1	-10%	-16%
COc1ccc(CC(N)C(=O)N[C@H]2[C@@H](O)[C@H](n3cnc4c(N(C)C)ncnc43)O[C@@H]2CO)cc1 (stereo partly drawn)	6.3µM*	1.3µM*
O=C(NCCCCc1ccccc1)c1cccc(NC(=O)c2ccccc2)c1	-14%	-16%
COc1cccc(-c2cc3c(c(OC)c2)OCCN(Cc2ccccc2O)C3)n1	-21%	5.6µM*
COC(=O)CC=C1c2ccc(F)cc2[C@@H](OC)[C@@H]1C	-11%[8.59 µM]	·
CCC(OC(C)=O)C(CC(C)NC)(c1ccccc1)c1ccccc1 (stereo not drawn)	7.9µM*	40µM*
COc1cc(C(CC2=C(c3ccccc3)Cc3ccccc32)NC(=O)C(F)(F)F)cc(OC)c1OC (stereo not drawn)	8%[8.59 µM]	21%[8.59 µM]
COc1ccc2c(c1)CCc1cnc(-n3ncc(C(=O)NCC(C)(C)CN(C)C)c3C)nc1-2	4.5µM*	?
COc1cc(Br)c(C[N+]2(CCOCCC3CCC4CC3C4(C)C)CCOCC2)cc1OC (stereo not drawn)	?	4.5µM*
CC(C)(C)c1ccc(C(O)CCCN2CCC(C(O)(c3ccccc3)c3ccccc3)CC2)cc1 (stereo not drawn)	?	16µM*
C=CS(=O)(=O)O	22µM*	-14%
Cc1ncc(COP(=O)(O)O)c(CN)c1O	1%	-9%
COc1ccc([C@]23Cc4cc(OC)c(OC)cc4[C@H](O2)c2c(c4ccccc4oc2=O)O3)cc1	5%[8.59 µM]	22%[8.59 µM]
COc1ccccc1Nc1ncc(-c2ccccc2)o1	10%	2%
CCCCCCCCCCCCCCCC[N+](C)(C)CCN(Cc1ccc(OC)cc1)c1ncccn1	-11%[17.8 µM]	4%[17.8 µM]
CC(=O)[C@@]1(O)[C@H](O)CC2C3CCC4CC(O)CC[C@]4(C)C3CC[C@@]21C (stereo partly drawn)	24%	-3%
COC(=O)c1cc(CNC(=O)c2ccccc2OC)cc(NC(=O)c2ccccc2F)c1	-27%	?
CNCC[C@H](Oc1cccc2ccccc12)c1cccs1	7.9µM*	22µM*
COc1ccc2[nH]cc(CCNc3ncncc3-c3ccc(N(C)C)cc3)c2c1	16µM*	-19%
CSCC[C@@H]1NC(=O)[C@@H](NC(=O)[C@H](CCCNC(=N)N)NC(=O)[C@H](CC(C)C)NC(=O)[C@H](CCSC)NC(=O)[C@H](CC(=O)O)NC(=O)[C@H](Cc2ccccc2)NC(=O)[C@@H](N)CC(=O)O)CSSC[C@@H](C(=O)N[C@@H](Cc2c[nH]c3ccccc23)C(=O)N[C@@H](CCC(N)=O)C(=O)N[C@H](C(=O)O)C(C)C)NC(=O)[C@@H]2CCCN2C(=O)[C@H](CCCNC(=N)N)NC(=O)[C@H](Cc2ccc(O)cc2)NC(=O)[C@H](C(C)C)NC(=O)[C@H](CCCNC(=N)N)NC(=O)CNC(=O)[C@H](CC(C)C)NC1=O	7%	6%
COc1ccc(CC2NCCc3cc(OC)c(OC)cc32)cc1OC (stereo not drawn)	-18%	2%
SMILES	Marburg entry	LASV entry inh
O[C@H]1C[C@H](c2ccc(Cl)cc2)N(CC2CCCCC2)C[C@H]1n1cc(-c2ccc(F)cc2)nn1	-28%	-17%
CC(=O)[C@]1(O)CCC2C3CCC4=CC(=O)CC[C@@]4(C)C3CC[C@]21C (stereo partly drawn)	-6%	-7%
CCN1C(=NCc2cccc(C(F)(F)F)c2)NC(c2ccccc2)C(C(=O)OC)=C1C (stereo not drawn)	?	5%[8.59 µM]
CC=CCCN1C=C(C(=O)OCC)C(c2ccccc2)NC1=O (stereo not drawn)	41%[8.59 µM]	-2%[8.59 µM]
O=C(Nc1ccc(/C=C/c2ccc(NC(=O)c3cc(S(=O)(=O)O)c4cccnc4c3O)cc2S(=O)(=O)O)c(S(=O)(=O)O)c1)c1cc(S(=O)(=O)O)c2cccnc2c1O	3.5µM*	3%
CC(CCN1CCc2nc(-c3ccccc3)c(-c3ccccc3)cc2C1)=NOC[C@@H](O)COCc1ccco1	24%[8.59 µM]	6%[8.59 µM]
CC(C)C[C@@H]1COc2cccc(F)c2S(=O)(=O)N1	15%	2%
O=C(Nc1ccccc1)c1cc([N+](=O)[O-])ccc1Cl	?	-25%
CC(C)(O)C#Cc1ccc(C(=O)NCCN2Cc3ccccc3OC(c3ccccc3F)C2)o1 (stereo not drawn)	-19%	-12%
CC(CCC(=O)OC[C@H]1O[C@H](C#Cc2ccccc2)C=C[C@H]1Oc1ccc(C)cc1)=NO[C@@H](C)CN1CCCCc2nc(C)c(C)cc21	-16%[8.59 µM]	24%[8.59 µM]
COC(=O)[C@]12C[C@@H]3CCN(C(=O)N[C@@H]1c1ccccc1)[C@@]32C	76%[8.59 µM]	·
CC1(C)CN(Cc2ccccc2)C(=O)[C@@H]1CC(=O)Nc1ccccc1	16%	·
Nc1cccc2c(N)cccc12	3%[107 µM]	-7%[107 µM]
COc1cc(OC)c2c(=O)c(-c3ccccc3)c(C)oc2c1OC	12%	2%
CC1CC[C@@]2(OC1)O[C@@H]1[C@@H](O)[C@H]3C4CC[C@H]5C[C@@H](O[C@@H]6O[C@H](CO)[C@H](O[C@@H]7O[C@H](CO)[C@@H](O)[C@H](O[C@@H]8OC[C@@H](O)[C@H](O)[C@H]8O)[C@H]7O[C@@H]7O[C@H](CO)[C@@H](O)[C@H](O[C@@H]8O[C@H](CO)[C@@H](O)[C@H](O)[C@H]8O)[C@H]7O)[C@H](O)[C@H]6O)[C@H](O)C[C@]5(C)C4CC[C@]3(C)[C@H]1[C@@H]2C (stereo partly drawn)	25µM*	14µM*
CO[C@@H]1CC[C@@]2(C)[C@@H](CC[C@@]3(C)[C@H]2CC=C2[C@H]4CC(C)(C)[C@H](O)[C@@H](OC(C)=O)[C@]4(CO)[C@H](O)C[C@]23C)[C@@]1(C)CO (tested in a mixture with another compound)	-24%[17.8 µM]	9%[17.8 µM]
CNc1ncnc2c1ncn2[C@@H]1O[C@H](CO)[C@@H](O)[C@@H]1O	7%[17.8 µM]	-13%[17.8 µM]
COC(=O)N[C@H](CC(C)=O)c1cccs1	43%[8.59 µM]	17%[8.59 µM]
COc1cc(OC)c([C@@H]2O[C@H](CO)[C@@H](O)[C@H](O)[C@@H]2O)c(OC)c1	102%[8.59 µM]	14%[8.59 µM]
Cc1ccc(C(C)C)c(O)c1	4%	-7%
CCOc1cc(N)c(Cl)cc1C(=O)NCC1CN(Cc2ccc(F)cc2)CCO1 (stereo not drawn)	11%	-1%
CC(C)C(=O)OCC(=O)[C@@]12O[C@H](C3CCCCC3)O[C@@H]1C[C@H]1[C@@H]3CCC4=CC(=O)C=C[C@]4(C)[C@H]3[C@@H](O)C[C@@]12C	?	28µM*
COc1ccc(-c2[nH]ncc2CN2CCOc3c(cc(-c4cccc(OC)n4)cc3OC)C2)cc1	-3%	-12%
CCN1\C(=C/C=C/C=C/c2sc3ccccc3[n+]2CC)Sc2ccccc21	7.1µM*	11µM*
COc1ccc2c(c1)O[C@@H](c1ccc3c(c1)OCO3)[C@H](OC(=O)NS(=O)(=O)c1ccc(F)cc1)C2=O	19%	0%
SMILES	Marburg entry	LASV entry inh
COCCN1C(=O)NC(c2cccc(C(F)(F)F)c2)C(C(=O)OC)=C1C (stereo not drawn)	24%[8.59 µM]	27%[8.59 µM]
CCCNC(=O)N1C2=NC(C(=O)OC)=C(C(=O)OC)[C@@H]3Nc4ccccc4[C@]23C[C@H]1C(=O)OC	3%[8.59 µM]	31%[8.59 µM]
Cn1cnc([N+](=O)[O-])c1Sc1ncnc2nc[nH]c12	10µM*!	?
CC[C@@]1(O)CC(O)c2c(cc3c(c2O)C(=O)c2c(O)ccc(O)c2C3=O)C1C(=O)OC (stereo partly drawn)	-20%	6%
C[C@H]1C=CCC(=O)N[C@@H](c2ccc3ccccc3c2)[C@@H](C)C=CCC(=O)N[C@@H]1c1ccc2ccccc2c1	20%[8.59 µM]	-1%[8.59 µM]
CN(Cc1cc(Br)cc(Br)c1N)C1CCCCC1	?	28µM*
CCc1ccc(OCc2ccccc2C(=O)Nc2ccc3nc(C)cc(N)c3c2)cc1	4µM*	7.1µM*
CNc1nc(-c2ccc(N(C)C)cc2)nc2ccccc12	18µM*	-7%
CC(Cc1ccccc1)NCc1ccccc1Cl (stereo not drawn)	3%	-2%
OCc1ccc(-c2nc(-c3ccc4c(c3)OCO4)c(-c3ccccn3)[nH]2)cc1	?	-25%

Screening results: PubChem BioAssay, National Center for Advancing Translational Sciences (NCATS)
